# In PubChem BioAssay AID1508602 (The Scripps Research Institute Molecular Screening Center, 2020):
# In all, about 650,000 compounds went through this assay and about 6,800 (1%) were called active. The full list was thinned out, with actives kept by preference. A number with no mark means an inactive call. No stated cut-off is given here; in the data, active means activation above about 4.9%; inactive means the rest.
# Biological target: G-protein coupled receptor 151 (Homo sapiens) (UniProt Q8TDV0)
# Sequence (Q8TDV0 whole entry, looked up): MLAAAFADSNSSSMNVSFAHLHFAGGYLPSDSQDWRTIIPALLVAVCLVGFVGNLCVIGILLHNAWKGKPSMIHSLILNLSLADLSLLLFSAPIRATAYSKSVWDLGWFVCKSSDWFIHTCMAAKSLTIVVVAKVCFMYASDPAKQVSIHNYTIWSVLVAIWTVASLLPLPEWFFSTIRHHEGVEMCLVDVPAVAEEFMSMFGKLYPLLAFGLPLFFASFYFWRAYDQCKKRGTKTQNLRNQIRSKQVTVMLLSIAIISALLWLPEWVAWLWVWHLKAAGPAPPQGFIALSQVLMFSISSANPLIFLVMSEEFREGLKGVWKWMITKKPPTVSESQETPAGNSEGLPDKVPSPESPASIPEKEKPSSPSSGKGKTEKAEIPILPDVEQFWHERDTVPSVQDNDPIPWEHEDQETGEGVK
# Assay: activates the human receptor GPR151, primary screen, cell-based, PathHunter beta-arrestin, luminescence (AID 1508602);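 further: 0% = median of compound wells and 100% = cells with positive control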
# Conditions: PathHunter beta-arrestin GPR151 cells, at 11.2 µM, hits give high values
row,SMILES,activation
1,O=C(Cc1csc(SCc2cccc(Cl)c2)n1)NC1CCCC1,-0.537%
2,CCOC(=O)N1CCN(C(=O)CSc2nnc(-c3ccc(OC)cc3)o2)CC1,-0.713%
3,CC[n+]1c(/C=C/c2ccc(N(C)C)cc2)oc2ccccc21,-0.273%
4,CC(C)c1ccc(N2C(=O)C3C(C2=O)C2(c4ccccc4)C(=O)C3(c3ccccc3)C(c3ccccc3)=C2c2ccccc2)cc1 (stereo not given),2.7%
5,O=C(Nc1ccc(N2CCCCC2)c(Cl)c1)c1ccc([N+](=O)[O-])o1,1.67%
6,Cc1c(Cl)cccc1-n1c(/C=C/c2cccc3ccccc23)nc2ccccc2c1=O,1.58%
7,Cn1c(SCCN2CCCCC2)nnc1C1CCN(C/C=C/c2ccco2)CC1,1.24%
8,Brc1cnc(NC2CCCCC2)nc1,7.99% (active)
9,Cc1[nH]c2ccccc2c1/C=N/NC(=O)/C(=C/c1ccccc1O)NC(=O)c1ccccc1,-5.34%
10,CNC(=O)c1c(NC(=O)c2ccccc2F)sc2c1CCC(C(C)(C)C)C2 (stereo not given),2.94%
11,COc1cccc(/C=C(\C#N)c2nc3ccc(C)cc3[nH]2)c1OC,13.2% (active)
12,CC1CCCC(C)N1C(=O)COC(=O)c1ccc(Cl)cc1N (stereo not given),-1.01%
13,COc1cc(/C=C2/C(=N)N3N=C(CC(C)C)SC3=NC2=O)ccc1OC(=O)c1ccc(F)cc1,-0.0343%
14,CCC(CC)NCc1cc(OC)c(OC)cc1Br,0.484%
15,C=CCn1c2ccccc2c2nnc(SC(CC)C(=O)Nc3nc(C)c(C(=O)OCC)s3)nc21 (stereo not given),-0.843%
16,CC(C)CC(C(=O)Nc1ccc([N+](=O)[O-])cc1)N1C(=O)c2ccccc2C1=O (stereo not given),2.66%
17,Cc1ccc(C2=N/C(=C\c3cccc(Cl)c3)C(=O)O2)cc1,-1.7%
18,O=C(Cc1ccc([N+](=O)[O-])cc1)NCCC1=CCCCC1,0.571%
19,CCOC(=O)Nc1c(C(=O)OC)[nH]c2ccc(C)cc12,-1.5%
20,CCOc1ccc(CCNC(=O)Cn2c(-c3cncs3)nc3ccccc32)cc1OCC,-0.67%
21,O=C1NC(=O)N(c2cccc(Br)c2)C(=O)/C1=C/c1cccc([N+](=O)[O-])c1,1.88%
22,COC(=O)c1ccc2c(=O)n(CCN3CCOCC3)c(SCc3cc(C(C)=O)ccc3OC)nc2c1,-0.152%
23,Cc1cc2nc(-c3cccc(NC(=O)COc4ccc(Br)cc4)c3)oc2cc1C,-0.225%
24,COc1ccc(C2(C)NC(=O)N(CC(=O)Nc3ccc4ccccc4c3)C2=O)cc1 (stereo not given),5.16% (active)
25,CC(C)C(=O)NC(=S)Nc1ccccc1F,6.35% (active)
